Assay results taken from the supplement of paper PMC3484114.
± gives the standard deviation.

tested on: OVCAR-3-derived ovarian cancer stem-like cells (spheroids); assay: cell growth relative to untreated control; higher = more growth (less inhibition); conditions: 2.29 µM; 96 h
Summary of the method: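 After trypsin dissociation, OVCAR-3 spheroid-derived stem-like cells were placed in ultra-low attachment 96-well plates at 50,000 cells/mL in stem cell medium and preincubated for 24 h. Treatment at 2.29 uM followed for 96 h at 37°C, 5% CO2, with 4 replicate wells per compound. A 4 h TOX8 resazurin fluorescence read (ex 560/em 590 nm) gave viability, from which percent growth relative to untreated wells was derived after blank subtraction and Grubbs outlier removal.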

| SMILES | cell growth [%] |
| --- | --- |
| C=C(C)C(=O)OC1CCC2(C)C(CCC3C2CCC2(C)C(c4ccc(=O)oc4)CC4OC432)C1 (stereo not given) | 92.2 ± 18 |
| CC(C)(O)C=CC(=O)C(C)(O)C1C(O)CC2(C)C3CC=C4C(C=C(O)C(=O)C4(C)C)C3(C)C(=O)CC12C (stereo not given) | 28.1 ± 6.1 |
| CC[PH+](CC)CC.[Cl][Au] | 103 ± 27 |
| CCOC(=O)[C@H](CC(C)C)NC(=O)C(Cc1ccc(N(CCCl)CCCl)cc1)NC(C)=O (stereo not given in full) | 73.3 ± 40 |
| CC(=O)[O][Hg][c]1c(C)c(C)c(C)c(C)c1C | 94.5 ± 28 |
| CC(C)c1oc(=O)cc2c1[C@@H](O)[C@H]1OC(=O)[C@@]3(C)[C@@H](O)[C@H]4O[C@H]4[C@@]2(C)[C@@H]13 | 62.6 ± 32 |
| CCCNC1=C(C)C(=O)C2=C(C1=O)[C@H](COC(N)=O)[C@]1(OC)[C@@H]3N[C@@H]3CN21 | 60.4 ± 24 |
| CC(=O)O[C@H]1C[C@H](O[C@H]2[C@@H](O)C[C@H](O[C@H]3[C@@H](O)C[C@H](O[C@H]4CC[C@@]5(C)[C@H](CC[C@@H]6[C@@H]5CC[C@]5(C)[C@@H](C7=CC(=O)OC7)CC[C@]65O)C4)O[C@@H]3C)O[C@@H]2C)OC(C)[C@H]1O[C@@H]1O[C@H](CO)[C@@H](O)[C@H](O)[C@H]1O (stereo not given in full) | 21.7 ± 8.3 |
| CC(C)C(NC(=O)C(C(C)C)N(C)C)C(=O)N(C)C(C(=O)N1CCCC1C(=O)N1CCCC1C(=O)NCc1ccccc1)C(C)C (stereo not given) | 24.5 ± 8.1 |
| O=C1NC(=S)NC(=O)C1C(=O)Nc1ccccc1 | 23.7 ± 5.9 |
| C1CCNCC1.S=C(S)N1CCCCC1 | 36.2 ± 3.5 |
| Cc1cc2c(C(C)C)c(O)c(O)c(C=O)c2c(O)c1-c1c(C)cc2c(C(C)C)c(O)c(O)c(C=O)c2c1O | 86 ± 61 |
| N[C@@H](CN(O)N=O)C(=O)O | 105 ± 19 |
| COc1cc2c(c3oc4cccc(O)c4c(=O)c13)[C@@H]1C=CO[C@@H]1O2 | 112 ± 22 |
| Cc1cc(N(CC(C)Br)CC(C)Br)ccc1N=Nc1ccccc1C(=O)O (stereo not given) | 64.5 ± 14 |
| COC(=O)[C@@]12OC[C@]34[C@H]([C@@H](O)[C@@H]1O)[C@@]1(C)CC(=O)C(O)=C(C)[C@@H]1C[C@H]3OC(=O)[C@H](OC(=O)/C=C(\C)C(C)C)[C@@H]24 | 6.1 ± 4.4 |
| CC12CCC(O)CC1CCC1C2CCC2(C)C(C3=CC(=O)OC3)CCC12O (stereo not given) | 26.5 ± 3.1 |
| [Cl][Cd][Cl] | 87.6 ± 51 |
| NP(=O)(Oc1c2occc2cc2ccc(=O)oc12)N(CCCl)CCCl (stereo not given) | 72.2 ± 18 |
| CC[C@H](C)[C@@H]1NC(=O)[C@@H](NC(=O)c2c3nc4c(C(=O)N[C@@H]5C(=O)N[C@@H](C(C)C)C(=O)N6CCC[C@H]6C(=O)N(C)CC(=O)N(C)[C@@H](C(C)C)C(=O)O[C@@H]5C)ccc(C)c4oc-3c(C)c(=O)c2N)[C@@H](C)OC(=O)[C@H](C(C)C)N(C)C(=O)CN(C)C(=O)[C@@H]2CCCN2C1=O | 10.9 ± 3.5 |
